In the supplement of paper PMC10849652:
Targets with a hit are over-represented here; the source holds about 7,900 in all. About 0.6% of all pairs of compound and target were hits.

Assays:
Experiment in all cases: log2 fold change, soluble protein after heating vs DMSO (PISA); higher = thermal stabilisation; K562 cells, 10 uM, 30 min; active = over 0.2 and 3.5 SD of the protein, either way, in both replicates (recomputed)
ZC3H8 = ZC3H8 (UniProt Q8N5P1)
Outline: (§1)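 For each measurement, 10 μM compound was applied for 30 min to K562 cells at 2×10^6 cells/mL. Aliquots were heated for 3 min across 48°C-58°C, pooled, and extracted in PBS with 0.5% NP-40 at 4°C; the supernatant after 21,000xg for 90 min was soluble protein. This was quantified by TMTpro 16plex LC-MS/MS with channel sums equalised, and thermal stability was reported relative to control samples from duplicates, on a log2 fold-change scale.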

ZC3HC1 = ZC3HC1 (UniProt Q86WB0)
Chain of ZC3HC1 (Q86WB0 whole entry, looked up): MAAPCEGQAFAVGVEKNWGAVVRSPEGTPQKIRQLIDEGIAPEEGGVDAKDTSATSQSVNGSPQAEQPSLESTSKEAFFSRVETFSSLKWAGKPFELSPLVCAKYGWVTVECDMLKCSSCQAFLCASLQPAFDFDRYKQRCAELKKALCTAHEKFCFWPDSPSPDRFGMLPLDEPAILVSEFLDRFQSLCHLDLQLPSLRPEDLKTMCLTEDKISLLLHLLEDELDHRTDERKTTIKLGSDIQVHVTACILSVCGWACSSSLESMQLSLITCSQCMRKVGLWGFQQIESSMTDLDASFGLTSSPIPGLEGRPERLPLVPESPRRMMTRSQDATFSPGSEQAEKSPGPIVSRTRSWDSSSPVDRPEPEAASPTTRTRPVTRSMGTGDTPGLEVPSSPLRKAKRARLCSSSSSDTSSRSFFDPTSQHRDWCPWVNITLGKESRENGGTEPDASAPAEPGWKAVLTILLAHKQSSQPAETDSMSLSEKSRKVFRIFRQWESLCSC
Outline: as §1

ZCCHC17 = ZCCHC17 (UniProt Q9NP64)
Chain of ZCCHC17 (Q9NP64 whole entry, looked up): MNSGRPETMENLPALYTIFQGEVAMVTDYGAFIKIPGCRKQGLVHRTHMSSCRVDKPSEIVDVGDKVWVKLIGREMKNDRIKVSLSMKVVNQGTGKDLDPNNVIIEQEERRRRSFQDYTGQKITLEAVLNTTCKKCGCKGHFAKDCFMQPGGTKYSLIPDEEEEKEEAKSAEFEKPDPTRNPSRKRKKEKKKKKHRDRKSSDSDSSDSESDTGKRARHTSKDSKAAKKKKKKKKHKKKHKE
Outline: as §1

ZCCHC9 = ZCCHC9 (UniProt Q8N567)
Chain of ZCCHC9 (Q8N567 whole entry, looked up): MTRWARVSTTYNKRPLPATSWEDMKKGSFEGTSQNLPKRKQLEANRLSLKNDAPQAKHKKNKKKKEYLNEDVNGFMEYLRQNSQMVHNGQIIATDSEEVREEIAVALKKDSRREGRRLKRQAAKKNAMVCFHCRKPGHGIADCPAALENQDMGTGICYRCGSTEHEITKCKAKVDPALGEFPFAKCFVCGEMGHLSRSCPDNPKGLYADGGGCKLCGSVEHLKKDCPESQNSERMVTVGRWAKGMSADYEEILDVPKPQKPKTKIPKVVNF
Outline: as §1

ZDHHC17 = ZDHHC17 (UniProt Q8IUH5)
Chain of ZDHHC17 (Q8IUH5 whole entry, looked up): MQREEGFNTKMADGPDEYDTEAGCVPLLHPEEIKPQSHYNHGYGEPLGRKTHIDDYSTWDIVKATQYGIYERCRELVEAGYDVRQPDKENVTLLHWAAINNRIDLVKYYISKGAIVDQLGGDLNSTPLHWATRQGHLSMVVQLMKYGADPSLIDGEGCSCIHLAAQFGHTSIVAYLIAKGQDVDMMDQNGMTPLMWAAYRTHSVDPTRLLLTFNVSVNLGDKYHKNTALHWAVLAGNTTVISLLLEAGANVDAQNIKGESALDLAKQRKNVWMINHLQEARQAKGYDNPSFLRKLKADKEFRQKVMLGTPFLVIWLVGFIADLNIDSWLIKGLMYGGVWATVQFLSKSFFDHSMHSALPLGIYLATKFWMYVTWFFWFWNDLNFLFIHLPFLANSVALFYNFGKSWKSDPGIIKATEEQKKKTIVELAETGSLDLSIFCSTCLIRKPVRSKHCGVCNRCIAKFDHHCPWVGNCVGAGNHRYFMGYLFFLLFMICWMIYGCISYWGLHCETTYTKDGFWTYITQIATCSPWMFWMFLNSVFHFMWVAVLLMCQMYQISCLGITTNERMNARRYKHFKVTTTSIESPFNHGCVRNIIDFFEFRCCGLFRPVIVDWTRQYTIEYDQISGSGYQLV
Outline: as §1

ZDHHC20 = ZDHHC20 (UniProt Q5W0Z9)
Chain of ZDHHC20 (Q5W0Z9 whole entry, looked up): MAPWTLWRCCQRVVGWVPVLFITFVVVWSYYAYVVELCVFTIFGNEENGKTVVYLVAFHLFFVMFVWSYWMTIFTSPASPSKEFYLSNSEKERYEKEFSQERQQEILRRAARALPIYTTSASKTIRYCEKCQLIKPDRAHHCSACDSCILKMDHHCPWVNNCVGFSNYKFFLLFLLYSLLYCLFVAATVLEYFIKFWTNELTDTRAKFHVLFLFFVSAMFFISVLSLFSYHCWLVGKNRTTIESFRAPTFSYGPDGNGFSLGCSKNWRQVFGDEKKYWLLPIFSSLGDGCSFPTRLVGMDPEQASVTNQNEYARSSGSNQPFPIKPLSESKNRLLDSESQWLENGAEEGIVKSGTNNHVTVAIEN
Outline: as §1

ZDHHC5 = ZDHHC5 (UniProt Q9C0B5)
Outline: as §1

ZDHHC7 isoform 2 = ZDHHC7 isoform 2 (UniProt Q9NXF8)
Outline: as §1

ZEB2 = ZEB2 (UniProt O60315)
Outline: as §1

ZER1 = ZER1 (UniProt Q7Z7L7)
Outline: as §1

ZFAND5 = ZFAND5 (UniProt O76080)
Chain of ZFAND5 (O76080 whole entry, looked up): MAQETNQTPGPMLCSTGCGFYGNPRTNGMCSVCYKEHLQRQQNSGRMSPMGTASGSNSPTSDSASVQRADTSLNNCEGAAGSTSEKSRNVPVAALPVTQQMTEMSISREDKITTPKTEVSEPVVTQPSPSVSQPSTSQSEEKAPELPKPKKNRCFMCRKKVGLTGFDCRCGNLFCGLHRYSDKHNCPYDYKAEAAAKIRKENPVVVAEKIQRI
Outline: as §1

ZFAND6 = ZFAND6 (UniProt Q6FIF0)
Chain of ZFAND6 (Q6FIF0 whole entry, looked up): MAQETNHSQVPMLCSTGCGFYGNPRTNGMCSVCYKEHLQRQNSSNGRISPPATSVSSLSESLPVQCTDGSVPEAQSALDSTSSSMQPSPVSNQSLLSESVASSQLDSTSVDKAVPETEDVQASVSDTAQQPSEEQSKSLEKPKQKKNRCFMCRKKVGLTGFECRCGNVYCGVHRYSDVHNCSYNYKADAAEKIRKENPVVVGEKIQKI
Outline: as §1

ZFP91 = ZFP91 (UniProt Q96JP5)
Chain of ZFP91 (Q96JP5 whole entry, looked up): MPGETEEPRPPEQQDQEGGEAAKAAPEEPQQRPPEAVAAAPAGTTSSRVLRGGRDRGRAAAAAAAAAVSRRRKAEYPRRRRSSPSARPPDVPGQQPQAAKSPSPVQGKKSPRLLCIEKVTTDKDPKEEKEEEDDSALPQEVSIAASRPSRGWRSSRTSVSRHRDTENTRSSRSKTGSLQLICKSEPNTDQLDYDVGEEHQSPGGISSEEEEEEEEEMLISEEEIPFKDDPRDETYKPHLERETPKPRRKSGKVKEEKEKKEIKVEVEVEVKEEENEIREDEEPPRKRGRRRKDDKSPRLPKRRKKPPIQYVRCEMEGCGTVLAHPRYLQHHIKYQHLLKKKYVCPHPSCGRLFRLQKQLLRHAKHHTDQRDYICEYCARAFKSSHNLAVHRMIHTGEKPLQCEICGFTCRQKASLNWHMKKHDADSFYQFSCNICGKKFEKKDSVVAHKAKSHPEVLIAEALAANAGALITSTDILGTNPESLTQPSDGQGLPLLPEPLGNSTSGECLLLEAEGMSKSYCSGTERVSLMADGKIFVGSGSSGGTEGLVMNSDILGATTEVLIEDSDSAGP
Outline: as §1

ZFPL1 = ZFPL1 (UniProt O95159)
Chain of ZFPL1 (O95159 whole entry, looked up): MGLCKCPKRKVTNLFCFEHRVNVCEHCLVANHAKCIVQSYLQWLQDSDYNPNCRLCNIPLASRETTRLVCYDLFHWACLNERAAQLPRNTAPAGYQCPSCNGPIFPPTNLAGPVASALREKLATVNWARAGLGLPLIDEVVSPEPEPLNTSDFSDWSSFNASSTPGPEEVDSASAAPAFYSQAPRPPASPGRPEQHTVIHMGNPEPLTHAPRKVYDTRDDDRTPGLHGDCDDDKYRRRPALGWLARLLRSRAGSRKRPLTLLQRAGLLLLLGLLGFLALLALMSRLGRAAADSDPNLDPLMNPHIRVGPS
Outline: as §1

ZMAT2 = ZMAT2 (UniProt Q96NC0)
Chain of ZMAT2 (Q96NC0 whole entry, looked up): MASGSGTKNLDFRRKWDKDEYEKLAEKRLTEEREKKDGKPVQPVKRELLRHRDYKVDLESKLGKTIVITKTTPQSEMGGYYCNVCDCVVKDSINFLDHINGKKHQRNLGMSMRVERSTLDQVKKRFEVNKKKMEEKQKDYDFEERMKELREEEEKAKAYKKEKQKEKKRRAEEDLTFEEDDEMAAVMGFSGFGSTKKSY
Outline: as §1

ZMYM1 = ZMYM1 (UniProt Q5SVZ6)
Outline: as §1

ZMYM3 = ZMYM3 (UniProt Q14202)
Outline: as §1

ZNF143 = ZNF143 (UniProt P52747)
Chain of ZNF143 (P52747 whole entry, looked up): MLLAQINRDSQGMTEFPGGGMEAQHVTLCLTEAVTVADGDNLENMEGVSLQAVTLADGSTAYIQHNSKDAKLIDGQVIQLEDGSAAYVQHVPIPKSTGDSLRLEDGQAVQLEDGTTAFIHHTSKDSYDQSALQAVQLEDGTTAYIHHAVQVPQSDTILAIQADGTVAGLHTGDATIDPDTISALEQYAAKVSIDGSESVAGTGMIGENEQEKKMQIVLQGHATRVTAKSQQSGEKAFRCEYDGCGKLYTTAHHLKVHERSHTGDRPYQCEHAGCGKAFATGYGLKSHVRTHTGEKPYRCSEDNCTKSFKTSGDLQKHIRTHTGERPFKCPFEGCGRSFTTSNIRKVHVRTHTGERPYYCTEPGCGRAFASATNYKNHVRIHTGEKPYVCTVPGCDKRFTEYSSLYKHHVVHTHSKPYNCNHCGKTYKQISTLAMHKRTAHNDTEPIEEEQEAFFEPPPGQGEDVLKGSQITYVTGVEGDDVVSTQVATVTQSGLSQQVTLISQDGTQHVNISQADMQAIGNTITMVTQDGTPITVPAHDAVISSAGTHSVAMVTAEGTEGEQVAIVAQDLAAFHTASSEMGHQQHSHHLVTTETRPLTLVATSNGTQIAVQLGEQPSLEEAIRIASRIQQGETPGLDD
Outline: as §1

ZDHHC6 = ZDHHC6 (UniProt Q9H6R6)
Chain of ZDHHC6 (Q9H6R6 whole entry, looked up): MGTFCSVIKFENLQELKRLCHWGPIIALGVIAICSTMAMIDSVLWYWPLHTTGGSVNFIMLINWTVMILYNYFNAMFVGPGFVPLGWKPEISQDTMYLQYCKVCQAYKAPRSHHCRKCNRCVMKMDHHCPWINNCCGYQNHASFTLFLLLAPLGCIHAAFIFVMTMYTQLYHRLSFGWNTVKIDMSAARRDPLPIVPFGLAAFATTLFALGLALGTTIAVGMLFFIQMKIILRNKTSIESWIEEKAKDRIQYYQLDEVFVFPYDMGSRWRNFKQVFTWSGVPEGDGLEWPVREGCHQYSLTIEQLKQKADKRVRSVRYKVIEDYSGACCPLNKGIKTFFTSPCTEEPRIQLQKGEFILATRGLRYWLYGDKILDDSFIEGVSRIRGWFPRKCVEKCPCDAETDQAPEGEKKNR
Outline: as §1

ZDHHC8 isoform 3 = ZDHHC8 isoform 3 (UniProt Q9ULC8)
Outline: as §1

Measured: log2 fold change

Chain of ZC3H8 (Q8N5P1 whole entry, looked up): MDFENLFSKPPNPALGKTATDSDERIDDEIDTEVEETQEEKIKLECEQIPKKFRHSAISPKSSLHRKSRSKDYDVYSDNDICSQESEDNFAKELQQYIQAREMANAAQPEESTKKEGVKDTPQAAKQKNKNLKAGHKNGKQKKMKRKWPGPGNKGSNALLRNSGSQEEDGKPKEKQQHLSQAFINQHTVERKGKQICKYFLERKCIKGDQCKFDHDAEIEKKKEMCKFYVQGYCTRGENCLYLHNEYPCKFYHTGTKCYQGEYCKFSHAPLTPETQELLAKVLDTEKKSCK

COC(=O)[C@H](CCSC)NC(=O)c1ccc(NC[C@@H](N)CS)cc1-c1ccccc1
inactive: ZC3H8 -0.009 | ZC3HC1 -0.093 | ZCCHC17 0.033 | ZCCHC9 0.081 | ZDHHC17 0.01 | ZDHHC20 0.028 | ZDHHC5 0.054 | ZDHHC7 isoform 2 0.019 | ZEB2 -0.382 | ZER1 0.035 | ZFAND5 0.1 | ZFAND6 0.061 | ZFP91 0.064 | ZFPL1 -0.007 | ZMAT2 0.019 | ZMYM1 0.026 | ZMYM3 0.035 | ZNF143 0.013

COc1cc2nc(-c3cc(F)ccc3O)nc(N[C@@H]3CNC[C@H]3C(C)(C)O)c2cc1OC
inactive: ZC3H8 0.05 | ZC3HC1 0.013 | ZCCHC9 -0.006 | ZDHHC17 0.029 | ZDHHC20 -0.086 | ZDHHC5 0.117 | ZDHHC6 0.018 | ZDHHC7 isoform 2 -0.012 | ZEB2 -0.018 | ZER1 0.048 | ZFAND5 0 | ZFAND6 0.017 | ZFP91 -0.095 | ZFPL1 0.099 | ZMAT2 -0.028 | ZMYM1 0.004 | ZMYM3 -0.045 | ZNF143 -0.19

CCCS(=O)(=O)Nc1ccc(F)c(C(=O)c2c[nH]c3ncc(-c4ccc(Cl)cc4)cc23)c1F [vemurafenib]
inactive: ZC3H8 -0.071 | ZC3HC1 0.09 | ZCCHC17 -0.396 | ZCCHC9 -0.11 | ZDHHC17 0.016 | ZDHHC20 0.049 | ZDHHC5 -0.021 | ZDHHC7 isoform 2 -0.016 | ZEB2 0.256 | ZER1 -0.033 | ZFAND5 -0.106 | ZFAND6 -0.024 | ZFP91 -0.071 | ZFPL1 0.021 | ZMAT2 -0.021 | ZMYM1 -0.095 | ZMYM3 -0.109 | ZNF143 0.029

Nc1ccccc1NC(=O)c1ccc(CNC(=O)OCc2cccnc2)cc1 [entinostat]
inactive: ZC3H8 -0.141 | ZC3HC1 0.1 | ZCCHC17 0.081 | ZCCHC9 -0.112 | ZDHHC17 -0.047 | ZDHHC20 0.045 | ZDHHC5 -0.034 | ZEB2 -0.03 | ZER1 0.049 | ZFAND5 -0.031 | ZFAND6 -0.007 | ZFP91 -0.054 | ZFPL1 -0.03 | ZMAT2 0.081 | ZMYM1 -0.012 | ZMYM3 -0.073 | ZNF143 -0.012

CN(C)CC(=O)Nc1ccc2[nH]c(=O)c3ccccc3c2c1
inactive: ZC3H8 -0.047 | ZC3HC1 0.089 | ZCCHC17 -0.059 | ZCCHC9 -0.125 | ZDHHC17 -0.005 | ZDHHC20 -0.026 | ZDHHC5 -0.032 | ZDHHC7 isoform 2 0.057 | ZEB2 -0.124 | ZER1 -0.099 | ZFAND5 -0.119 | ZFAND6 -0.052 | ZFP91 -0.074 | ZFPL1 0 | ZMAT2 -0.018 | ZMYM1 -0.046 | ZMYM3 -0.067 | ZNF143 -0.025

C[C@@H]1COCCN1c1cc(C2(S(C)(=O)=O)CC2)nc(-c2cccc3[nH]ccc23)n1
inactive: ZC3H8 -0.151 | ZC3HC1 0.119 | ZCCHC9 -0.381 | ZDHHC17 0.005 | ZDHHC20 0.131 | ZDHHC5 -0.011 | ZDHHC6 0.067 | ZDHHC7 isoform 2 -0.037 | ZDHHC8 isoform 3 0.284 | ZEB2 0.001 | ZER1 0.107 | ZFAND5 0.041 | ZFAND6 0.127 | ZFP91 -0.124 | ZFPL1 -0.056 | ZMAT2 -0.022 | ZMYM1 0.029 | ZMYM3 -0.058 | ZNF143 -0.018

CS(=O)(=O)c1ccc(-c2cnc(N)c(C(=O)Nc3ccccc3)n2)cc1
inactive: ZC3H8 0 | ZC3HC1 0.066 | ZCCHC17 -0.069 | ZCCHC9 0.1 | ZDHHC17 -0.005 | ZDHHC20 0.067 | ZDHHC5 0.129 | ZEB2 0.025 | ZER1 0.034 | ZFAND5 -0.035 | ZFAND6 -0.036 | ZFP91 -0.072 | ZFPL1 -0.045 | ZMAT2 -0.127 | ZMYM1 0.026 | ZMYM3 0.023 | ZNF143 -0.014

CC[C@@H]1C(=O)N(C)c2cnc(Nc3ccc(C(=O)N[C@H]4CC[C@H](N5CCN(CC6CC6)CC5)CC4)cc3OC)nc2N1C(C)C [volasertib]
active: ZC3HC1 -0.579 | ZNF143 -0.289
inactive: ZC3H8 0.207 | ZCCHC9 0.226 | ZDHHC17 -0.095 | ZDHHC20 0.011 | ZDHHC5 0.093 | ZDHHC6 -0.094 | ZDHHC7 isoform 2 -0.059 | ZEB2 0.001 | ZER1 0.009 | ZFAND5 0.215 | ZFAND6 0.09 | ZFP91 0.016 | ZFPL1 -0.088 | ZMAT2 0.036 | ZMYM1 -0.118 | ZMYM3 -0.077

CN1CCN(c2nc(C3=C(c4c[nH]c5ccccc45)C(=O)NC3=O)c3ccccc3n2)CC1 [sotrastaurin]
inactive: ZC3H8 0.025 | ZC3HC1 -0.178 | ZCCHC17 -0.095 | ZCCHC9 0.243 | ZDHHC17 0.099 | ZDHHC20 0.015 | ZDHHC5 -0.069 | ZEB2 -0.056 | ZER1 0.078 | ZFAND5 0.11 | ZFAND6 0.13 | ZFP91 0.105 | ZFPL1 0.003 | ZMAT2 -0.088 | ZMYM1 0.027 | ZMYM3 0.027 | ZNF143 -0.031

NCC(=O)Nc1ccc(-n2nc(C(F)(F)F)cc2-c2ccc3c(ccc4ccccc43)c2)cc1
inactive: ZC3H8 0.036 | ZC3HC1 -0.076 | ZCCHC17 -0.137 | ZCCHC9 -0.013 | ZDHHC17 0.012 | ZDHHC20 0.093 | ZDHHC5 -0.005 | ZDHHC7 isoform 2 -0.056 | ZEB2 -0.343 | ZER1 0.03 | ZFAND5 0.103 | ZFAND6 0.061 | ZFP91 0.036 | ZFPL1 0.027 | ZMAT2 0.016 | ZMYM1 0.336 | ZMYM3 0.073 | ZNF143 -0.047

CC(C)(O)CC(=O)NCCn1ccc2ncnc(Nc3ccc(Oc4cccc(C(F)(F)F)c4)c(Cl)c3)c21
active: ZDHHC6 -0.932 | ZDHHC8 isoform 3 0.486
inactive: ZC3H8 0.064 | ZC3HC1 -0.179 | ZCCHC9 0.166 | ZDHHC17 0.062 | ZDHHC20 -0.082 | ZDHHC5 0.033 | ZDHHC7 isoform 2 -0.026 | ZEB2 0.034 | ZER1 -0.104 | ZFAND5 -0.019 | ZFAND6 0.015 | ZFP91 0.065 | ZFPL1 0.04 | ZMAT2 -0.016 | ZMYM1 -0.01 | ZMYM3 0.084 | ZNF143 0.028

c1cn2cc(-c3ccc4cn[nH]c4c3)nc(Nc3ccc(N4CCOCC4)cc3)c2n1 [entospletinib]
inactive: ZC3H8 -0.034 | ZC3HC1 0.005 | ZCCHC9 0.168 | ZDHHC17 0.059 | ZDHHC20 -0.02 | ZDHHC5 0.071 | ZDHHC6 -0.058 | ZDHHC7 isoform 2 0.027 | ZER1 0.036 | ZFAND5 0.128 | ZFAND6 0.019 | ZFP91 0.011 | ZFPL1 0.034 | ZMAT2 -0.116 | ZMYM1 0.174 | ZMYM3 -0.043 | ZNF143 0.015

CNCc1ccc(-c2[nH]c3cc(F)cc4c3c2CCNC4=O)cc1 [rucaparib]
active: ZFAND6 -0.241
inactive: ZC3H8 0.19 | ZC3HC1 -0.047 | ZCCHC9 0.4 | ZDHHC17 -0.034 | ZDHHC20 0.115 | ZDHHC5 0.086 | ZDHHC6 0.176 | ZDHHC7 isoform 2 -0.067 | ZER1 -0.271 | ZFAND5 -0.012 | ZFP91 0.113 | ZFPL1 0.021 | ZMAT2 -0.206 | ZMYM1 0.331 | ZMYM3 0.049 | ZNF143 -0.008

c1cc(OCCN2CCCCC2)cc(-c2n[nH]c3ccc(-c4nnc[nH]4)cc23)c1
inactive: ZC3H8 -0.104 | ZC3HC1 -0.046 | ZCCHC9 -0.067 | ZDHHC17 0.068 | ZDHHC20 0.053 | ZDHHC5 -0.076 | ZDHHC6 -0.005 | ZDHHC7 isoform 2 -0.191 | ZER1 0.023 | ZFAND5 -0.063 | ZFAND6 -0.006 | ZFP91 -0.161 | ZFPL1 0.008 | ZMAT2 0.035 | ZMYM1 -0.229 | ZMYM3 0.029 | ZNF143 -0.06

CC[C@@H]1C(=O)N(C)c2cnc(Nc3ccc(C(=O)NC4CCN(C)CC4)cc3OC)nc2N1C1CCCC1
inactive: ZC3H8 0.181 | ZC3HC1 -0.163 | ZCCHC9 0.246 | ZDHHC17 -0.009 | ZDHHC20 0.031 | ZDHHC5 0.035 | ZDHHC6 -0.114 | ZDHHC7 isoform 2 0.083 | ZER1 -0.032 | ZFAND5 0.052 | ZFAND6 0.058 | ZFP91 0.104 | ZFPL1 -0.027 | ZMAT2 0.017 | ZMYM1 0.202 | ZMYM3 0.015 | ZNF143 -0.018

Cc1ccc(NC(=O)c2cccc(C(C)(C)C#N)c2)cc1Nc1ccc2ncn(C)c(=O)c2c1
inactive: ZC3H8 -0.021 | ZC3HC1 0.011 | ZCCHC17 -0.065 | ZCCHC9 -0.227 | ZDHHC17 0.076 | ZDHHC20 -0.067 | ZDHHC5 0.048 | ZEB2 -0.027 | ZER1 -0.041 | ZFAND5 -0.064 | ZFAND6 0.069 | ZFP91 0.017 | ZFPL1 0.061 | ZMAT2 0.209 | ZMYM1 -0.071 | ZMYM3 -0.092 | ZNF143 -0.023
